# Test results: PubChem BioAssay AID1611 (NINDS Approved Drug Screening Program, 2009)
# Experiment: HSE-luciferase reporter activators – cell-based (AID 1611)
# Settings: human cells, HSE-luciferase heat shock reporter; stronger effect = higher value
row,SMILES,fold change
1,CCn1cc(C(=O)O)c(=O)c2ccc(C)nc21,0.98
2,CC[C@]12CCCN3CCc4c(n(c5ccccc45)[C@](O)(C(=O)OC)C1)[C@@H]32,1.14
3,COc1ccc(C2Sc3ccccc3N(CCN(C)C)C(=O)C2OC(C)=O)cc1 (configuration not stated),0.53
4,CO/N=C(\C(=O)NC1C(=O)N2C(C(=O)O)=C(CSc3nc(=O)c(O)nn3C)CS[C@H]12)c1csc(N)n1 (some centres not stated),0.94
5,CCCCCCc1ccc(O)cc1O,1.27
6,COc1c2occc2c(OC)c2c(=O)cc(C)oc12,0.96
7,CN1CCN(CC(=O)N2c3ccccc3C(=O)Nc3cccnc32)CC1,1.06
8,CC1(C)S[C@@H]2[C@H](NC(=O)[C@H](NC(=O)N3CCNC3=O)c3ccccc3)C(=O)N2C1C(=O)O (some centres not stated),0.89
9,CCOc1ccc2c(c1)C(C)=CC(C)(C)N2,1.18
10,CC1(C)O[C@@H]2CC3C4C[C@H](F)C5=CC(=O)C=CC5(C)C4C(O)CC3(C)[C@]2(C(=O)CO)O1 (some centres not stated),1.4
11,CC1(C)S[C@@H]2C(N3C(=O)[C@@H](c4ccccc4)NC3(C)C)C(=O)N2[C@H]1C(=O)O (some centres not stated),1.12
12,CC[C@H]1OC(=O)[C@H](C)[C@@H](O[C@H]2C[C@@](C)(OC)[C@@H](O)[C@H](C)O2)[C@H](C)[C@@H](O[C@@H]2O[C@H](C)C[C@H](N(C)C)[C@H]2O)[C@](C)(O)C[C@@H](C)C(=O)[C@H](C)[C@@H](O)[C@]1(C)O,0.93
13,O=C1NS(=O)(=O)c2ccccc21,0.91
14,Nc1nc2c(ncn2COCCO)c(=O)[nH]1,1.01
15,Cc1ccc(C)c(OCCCC(C)(C)C(=O)O)c1,0.57
16,C[C@@H]1O[C@@H](O[C@H]2[C@H](Oc3cc(O)c4c(c3)O[C@H](c3ccc(O)cc3)CC4=O)O[C@H](CO)[C@@H](O)[C@@H]2O)[C@H](O)[C@H](O)[C@H]1O,1.36
17,CC(C)CC1NC(=O)CNC1=O (configuration not stated),0.55
18,O=C(CCCN1CC=C(n2c(=O)[nH]c3ccccc32)CC1)c1ccc(F)cc1,0.88
19,NNC(=O)c1ccncc1,0.48
20,Cn1c(=O)c2c(ncn2CCO)n(C)c1=O,0.58
21,CO[C@]12C[C@@H](COC(=O)c3cncc(Br)c3)CN(C)[C@@H]1Cc1cn(C)c3cccc2c13,0.91
22,CC(=O)[C@H]1CCC2C3CC=C4C[C@@H](O)CC[C@]4(C)C3CC[C@@]21C (some centres not stated),0.92
